MITF act – activators of MITF-driven TRPM1 promoter reporter, primary screen, cell-based, SK-MEL-5, luciferase, single point | activation, % at 12.5 µM | SK-MEL-5 TRPM1-promoter luciferase, 24 h; % of positive control, neutral wells = 0 | 300,000 tested, 0.75% active;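 active = mean activation of at least 80% with every replicate also reaching 80%; inconclusive = mean reaches 80% but some replicate falls short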
esBAF inh – Bmi1 luciferase reporter increase in mESCs, primary screen, esBAF inhibitor project, mouse ES cells, Bmi1 luciferase knock-in, single point; 24 h; 100% = twice the neutral-well signal; reporter increase, % at 12.5 µM; 350,000 tested, 2% active; in the data active = activation above about 40%; inconclusive = no clear call, values can overlap the other calls;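 note: a rise in the Bmi1 reporter signal indicates esBAF inhibition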
C2C12 statin – suppressors of statin myotoxicity in C2C12 myotubes, primary screen, cell-based, single point, plate reader | C2C12 myotubes + simvastatin, ATP luminescence, 48 h; scaled: DMSO 0, geranylgeraniol control 100 | rescue of ATP level, % at 7.49 µM | 330,000 tested, 0.78% active | AID 602340, 2012;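 active = mean ATP rescue above about 67%, or every replicate alone reaching that limit, limit read from the data, passing the limit was not always enough; inconclusive = no clear call, values can overlap the other calls; inactive = mean under the limit and some replicate under it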;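 note: myotubes were challenged with 10 µM simvastatin during compound exposure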
FXN GAA850 act – FXN promoter activators, primary screen, cell-based, luciferase luminescence, HEK293 lucGAA850; HEK293 lucGAA850 FXN promoter luciferase reporter, 24 h; percent of 10 µM SAHA response; activation, % at 6 µM; 360,000 tested, 0.56% active; AID 540364, 2011;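 active = activation above the average of all compounds screened plus 3 SD, cutoff fixed separately per campaign, cut at about 7.5% in these data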
Wnt bcat act – Wnt/beta-catenin pathway activators, primary screen, cell-based, plate reader, single point. Wnt/beta-catenin reporter cell assay, activator. activation, % at 9.35 µM. 300,000 tested, 1.2% active. AID 743398, 2014; in the data active = activation above about 30%, passing the limit was not always enough; inconclusive = no clear call, values can overlap the other calls
Of the large screens only hits and unclear results are named; the others gave an inactive call. Shown are actives, neighbours in structure and some others; about 3.3% of the full set was active somewhere.

COc1ccccc1OCc1nc2ccccc2[nH]1	MITF act inconclusive, Wnt bcat act 64.3
CCOC(=O)COn1c(=O)c(-c2cc3ccccc3o2)[n+]([O-])c2ccccc21	esBAF inh 52 (no result: MITF act)
Cc1ccccc1OCCn1c(=O)sc2ccccc21	esBAF inh 63
CC(=O)Nc1cccc(-c2ccnc3c2CC(C)(C(=O)Nc2ccc(Cl)c(C(F)(F)F)c2)O3)c1 (configuration not stated)	C2C12 statin 80.5 (no result: MITF act)
COc1ccc(O)c(C(=O)/C=C/c2cc3ccccc3o2)c1	none
O=S(=O)(NCc1cc(-c2ccccc2Cl)no1)c1ccccc1	none
COc1ccccc1CC(=O)Nc1cc(C)on1	none (no result: MITF act)
O=C(CC(c1ccccc1)c1ccco1)N1CCOCC1 (configuration not stated)	C2C12 statin 128 (no result: Wnt bcat act)
CC(C)=CC(=O)OCc1cc([N+](=O)[O-])cc2c1OCOC2	Wnt bcat act 41.1 (no result: esBAF inh, C2C12 statin)
C[C@H](CO)N1C[C@H](C)[C@H](CN(C)CC2CC2)OCCCC[C@H](C)Oc2ccc(NC(=O)Nc3ccccc3)cc2C1=O	none (no result: MITF act, C2C12 statin, FXN GAA850 act, Wnt bcat act)
CN(C)S(=O)(=O)c1ccc(C(=O)Nc2nnc(SCc3ccccc3)s2)cc1	none (no result: esBAF inh, C2C12 statin)
O=C(CSc1ccccn1)Nc1ccc2c(c1)C(=O)c1ccccc1C2=O	MITF act 94.7 (no result: esBAF inh, C2C12 statin, Wnt bcat act)
Cc1c(C(=O)NCc2ccccn2)oc2ccc(Br)cc12	MITF act 97, esBAF inh 54
O=C(Nc1ccc(-c2cn3ccsc3n2)cc1)C1CCCC1	none (no result: Wnt bcat act)
CCN(CC)S(=O)(=O)c1ccc(C(=O)Nc2ccc(C(F)(F)F)n(C)c2=O)cc1	none
O=C(Nc1cccnc1)c1ccc(Br)s1	none (no result: Wnt bcat act)
Cc1cccc(N/C=C/c2onc(C)c2[N+](=O)[O-])c1	none (no result: esBAF inh, C2C12 statin, Wnt bcat act)
O=C(NCCOC(=O)Nc1cccc2ccccc12)OCc1ccccc1	none
Cc1ccc(C2=N/C(=C\N(C)C)C(=O)O2)cc1	MITF act 94 (no result: Wnt bcat act)
O=C(C[C@@H]1C[C@@H]2c3cc(NS(=O)(=O)c4ccccc4)ccc3O[C@@H]2[C@H](CO)O1)NC1CCCC1	none (no result: MITF act, FXN GAA850 act, Wnt bcat act)
Cc1cc(C)cc(C(=O)Nc2nc3ccccc3[nH]2)c1	esBAF inh 80
C=CCn1cc(/C=N/N2C(=O)C3C4C=CC(C4)C3C2=O)c2ccccc21 (configuration not stated)	none (no result: esBAF inh, C2C12 statin)
CCOc1ccc(NC(=O)c2csc3c2CCCC3)cc1	esBAF inh 78, Wnt bcat act 46 (no result: MITF act)
N#C/C(=C\c1ccc([N+](=O)[O-])cc1)c1ccccn1	Wnt bcat act 39 (no result: esBAF inh, C2C12 statin)
CC[C@H](C)[C@H](NS(=O)(=O)c1ccc(C)cc1)C(=O)N1CCC(C(=O)N[C@@H](C)C(=O)O)CC1	none (no result: Wnt bcat act)
O=C(O)CCCC(=O)Nc1ccccc1Br	C2C12 statin 71.3 (no result: MITF act)
O=C(Nc1ccc(C2SCCS2)cc1)c1ccccc1	Wnt bcat act 49 (no result: MITF act, esBAF inh, C2C12 statin)
Cc1ccc2nc(-c3ccc(N4C(=N)SC5CS(=O)(=O)CC54)cc3)sc2c1 (configuration not stated)	MITF act 104.2 (no result: esBAF inh, C2C12 statin, Wnt bcat act)
O=C(C[C@@H]1CC[C@@H]2[C@H](COC[C@H](O)CN2Cc2ccccc2F)O1)N[C@H]1CCN(Cc2ccccc2)C1	none (no result: MITF act, FXN GAA850 act, Wnt bcat act)
Cc1ccc(OCCn2c(=O)oc3ccc(C)cc32)cc1	none
O=C(Nc1ccccn1)C12CC3CC(C1)CC(C(=O)Nc1ccccn1)(C3)C2	none (no result: esBAF inh, C2C12 statin)
O=S(=O)(Cc1nc2ccccc2s1)c1ccccc1	esBAF inh 57
O=C(Nc1cccc(O)c1)c1noc2c1CCCCC2	none (no result: esBAF inh, C2C12 statin)
COc1ccccc1OCC(=O)NC1CCCCCCC1	none
c1ccc(-n2ncc3c(NCc4cccs4)ncnc32)cc1	esBAF inh 45, Wnt bcat act 71 (no result: MITF act)
COc1cc(CNc2ccc(N3CCN(C(C)=O)CC3)cc2)ccc1OCc1ccccc1	Wnt bcat act 40 (no result: esBAF inh, C2C12 statin)
O=S(=O)(c1ccc(F)cc1)N1CC[C@@H]2[C@@H](CO)Nc3ccc(Br)cc3[C@@H]21	none (no result: MITF act, FXN GAA850 act, Wnt bcat act)
CCOC(=O)c1c(-c2cccs2)csc1NC(=O)CN1CCOCC1	C2C12 statin 93 (no result: Wnt bcat act)
Cc1ccc(C(O)CN2C3=NCCN3c3ccccc32)cc1 (configuration not stated)	C2C12 statin 121 (no result: Wnt bcat act)
Cc1c(C(=O)NCc2cccs2)oc2ccc(S(=O)(=O)N3CCOCC3)cc12	none
CCN(CC)S(=O)(=O)c1ccc2c(c1)N(CC(=O)NCCN1CCOCC1)C(=O)CO2	C2C12 statin 116
Cn1c(=O)c(C(=O)NCC2CCCO2)c(O)c2ccccc21 (configuration not stated)	esBAF inh inconclusive, Wnt bcat act 39.2
O=C(CC1CC1)Nc1ccc2c(c1)[C@H]1C[C@@H](CC(=O)NC3CCCC3)O[C@@H](CO)[C@H]1O2	none (no result: MITF act, FXN GAA850 act, Wnt bcat act)
COc1ccc(OCc2ccc(C(=O)O)cc2)cc1	esBAF inh 50.7 (no result: Wnt bcat act)
O=c1/c(=C/c2ccc(O)cc2)sc2n1CCCN=2	MITF act inconclusive (no result: esBAF inh, C2C12 statin, Wnt bcat act)
O=C(CC1CC2CCC1C2)Nc1nc(-c2ccccn2)cs1 (configuration not stated)	none (no result: esBAF inh, C2C12 statin)
COc1cccc(C(=O)/C=C2\Sc3ccccc3N2C)c1	esBAF inh 45.0
CN1CCN(C(c2ccccc2)c2nnnn2Cc2ccccc2)CC1 (configuration not stated)	C2C12 statin 141 (no result: Wnt bcat act)
COC(=O)c1ccccc1Sc1c(/C=N/OC(=O)c2ccccc2)c(C(F)(F)F)nn1C	none (no result: esBAF inh, C2C12 statin, Wnt bcat act)
N=c1n(N)c2ccccc2n1CC(=O)c1ccc(Br)cc1	esBAF inh 52.3 (no result: MITF act)
O=C1/C(=C/c2ccccc2)CCCc2ccccc21	esBAF inh 49.2 (no result: MITF act)
COc1ccc(Cn2c(-c3ccc(Br)cc3)c[n+]3ccccc23)cc1	Wnt bcat act 57.8
CN(C)CC(=O)N[C@H]1CC[C@H](CC(=O)NCc2ccccc2F)O[C@H]1CO	none (no result: MITF act, FXN GAA850 act, Wnt bcat act)
CC(=O)OCc1nc2ccccc2s1	esBAF inh 43, Wnt bcat act inconclusive (no result: C2C12 statin)
C[C@@H]1CCCCO[C@@H](CN(C)C(=O)Nc2ccc3c(c2)OCO3)[C@@H](C)CN([C@H](C)CO)C(=O)c2cc(NC(=O)Nc3cccc4ccccc34)ccc2O1	none (no result: MITF act, FXN GAA850 act, Wnt bcat act)
CCCNC(=O)C[C@@H]1C[C@H]2c3cc(NC(=O)c4cccnc4)ccc3O[C@H]2[C@H](CO)O1	none (no result: MITF act, FXN GAA850 act, Wnt bcat act)
Cc1ccc(NC(=O)C2OCCc3ccccc32)cc1C (configuration not stated)	esBAF inh 58
CCOc1ccc(NC(=O)c2ccc3nccnc3c2)cc1	MITF act 89 (no result: esBAF inh, C2C12 statin, Wnt bcat act)
COc1cccc(C(=O)Nc2ccc3c(C)cc(=O)oc3c2)c1	Wnt bcat act 33
COc1ccc(S(=O)(=O)N2C[C@H](O)COC[C@H]3O[C@H](CC(=O)N[C@@H]4CCN(Cc5ccccc5)C4)CC[C@@H]32)cc1	none (no result: MITF act, FXN GAA850 act, Wnt bcat act)

Screening results: PubChem BioAssay, several laboratories
